Experimental findings from PubChem BioAssay (NCATS) are described below.

For some of these results: Results with a measured potency or affinity are listed apart. The source made the active and inactive calls.

By AC50 is commonly meant the concentration giving half of the maximal activity seen.

For the first assay the following is noted: Ebola virus entry assay, blue channel (ratio component).
Consider `CN(C)[C@@H]1C(=O)C(C(N)=O)=C(O)[C@@]2(O)C(=O)C3=C(O)c4c(O)ccc(Cl)c4[C@@H](O)[C@H]3C[C@@H]12`, for which the result was inactive.
On the same count and under the same terms, next, `CN1C(=O)CC(C)(c2ccccc2)C1=O` (stereo not drawn): “inactive”.
In the case of `CO[C@H]1C=CO[C@@]2(C)Oc3c(C)c(O)c4c(O)c(c(/C=N/N5CCN(C)CC5)c(O)c4c3C2=O)NC(=O)/C(C)=C\C=C[C@H](C)[C@H](O)[C@@H](C)[C@@H](O)[C@@H](C)[C@H](OC(C)=O)[C@@H]1C`, the outcome was inactive.
Take `Cc1cc2c(s1)Nc1ccccc1N=C2N1CCN(C)CC1`: the result was inactive.
Same read-out and setting: for `CC(C)(C)NC(=O)[C@H]1CC[C@H]2[C@@H]3CC[C@H]4NC(=O)C=C[C@]4(C)[C@H]3CC[C@]12C` the value was “inactive”; for `CC(C)c1nc(CN(C)C(=O)N[C@H](C(=O)N[C@@H](Cc2ccccc2)C[C@H](O)[C@H](Cc2ccccc2)NC(=O)OCc2cncs2)C(C)C)cs1`, “inactive”.

For a further assay the following is noted: Ebola virus entry reporter assay, green channel fluorescence. In general terms: In a reporter assay the amount or activity of a reporter protein is the signal.
On to `Cc1cn[nH]c1`, for which the result was inactive.
With `CN(C)CCOC(c1ccc(Cl)cc1)c1ccccn1` (stereo not drawn), the compound was classed as inactive.
Turning to `OCCOCCN1CCN(C(c2ccccc2)c2ccc(Cl)cc2)CC1` (stereo not drawn), the compound was called inactive.
In the case of `COc1cc2nc(N(C)CCCNC(=O)C3CCCO3)nc(N)c2cc1OC` (stereo not drawn), the compound was called inactive.
As to `NCC(CC(=O)O)c1ccc(Cl)cc1` (stereo not drawn), the outcome was inactive.
`Cc1ccc(-n2[nH]c(C)c(N=Nc3cccc(-c4cccc(C(=O)O)c4)c3O)c2=O)cc1C`: the call was inactive.
With `CCc1ccc(CCOc2ccc(CC3SC(=O)NC3=O)cc2)nc1` (stereo not drawn), the result was inactive.
Regarding `CC(C)C[C@H](NC(=O)[C@H](Cc1ccccc1)NC(=O)c1cnccn1)B(O)O`, the compound was classed as inactive.
For `O=C(O)c1ccc(-n2nc(-c3ccccc3O)nc2-c2ccccc2O)cc1`, the outcome was inactive.
As for `COc1ccc(C(CN(C)C)C2(O)CCCCC2)cc1` (stereo not drawn), the outcome was inactive.
For `Cc1nc(-c2ccc(OCC(C)C)c(C#N)c2)sc1C(=O)O`, the result was inactive.
Take `C[C@]12C/C(=C/O)C(=O)C[C@@H]1CC[C@@H]1[C@@H]2CC[C@@]2(C)[C@H]1CC[C@]2(C)O`: the compound was called inactive.
As for `CC(=O)Nc1nnc(S(N)(=O)=O)s1`, the outcome was inactive.
For `CC(=O)O[C@@]12CO[C@@H]1C[C@H](O)[C@@]1(C)C(=O)[C@H](O)C3=C(C)[C@@H](OC(=O)[C@H](O)[C@@H](NC(=O)OC(C)(C)C)c4ccccc4)C[C@@](O)([C@@H](OC(=O)c4ccccc4)[C@H]21)C3(C)C`, the call was inactive.
On to `CN1C(=O)CC(C)(c2ccccc2)C1=O` (stereo not drawn), for which the outcome was inactive.
As to `CO[C@H]1C=CO[C@@]2(C)Oc3c(C)c(O)c4c(O)c(c(/C=N/N5CCN(C)CC5)c(O)c4c3C2=O)NC(=O)/C(C)=C\C=C[C@H](C)[C@H](O)[C@@H](C)[C@@H](O)[C@@H](C)[C@H](OC(C)=O)[C@@H]1C`, the compound was classed as inactive.
The same measure, in the same setting: next, `CC(C)c1nc(CN(C)C(=O)N[C@H](C(=O)N[C@@H](Cc2ccccc2)C[C@H](O)[C@H](Cc2ccccc2)NC(=O)OCc2cncs2)C(C)C)cs1`: “inactive”.

The conditions of a further assay: Ebola virus entry cell assay, ratio channel.
For the compound `Cc1cn[nH]c1`, the result was inactive.
Still for that read-out and setting: for `CN(C)CCOC(c1ccc(Cl)cc1)c1ccccn1` (stereo not drawn) the value was “inactive”; for `OCCOCCN1CCN(C(c2ccccc2)c2ccc(Cl)cc2)CC1` (stereo not drawn), “inactive”; for `Cc1nc2n(c(=O)c1CCN1CCC(c3noc4cc(F)ccc34)CC1)CCCC2`, “inactive”.
On to `COc1cc2nc(N(C)CCCNC(=O)C3CCCO3)nc(N)c2cc1OC` (stereo not drawn), for which the outcome was inactive.
As to `NCC(CC(=O)O)c1ccc(Cl)cc1` (stereo not drawn), the result was inactive.
For `O=C1CCc2cc(OCCCCc3nnnn3C3CCCCC3)ccc2N1`, the outcome was inactive.
For the compound `Cc1ccc(-n2[nH]c(C)c(N=Nc3cccc(-c4cccc(C(=O)O)c4)c3O)c2=O)cc1C`, the result was inactive.
Regarding `CN(C)c1ccc(O)c2c1C[C@H]1C[C@H]3[C@H](N(C)C)C(=O)C(C(N)=O)=C(O)[C@@]3(O)C(=O)C1=C2O`, the outcome was inactive.
As to `CCc1ccc(CCOc2ccc(CC3SC(=O)NC3=O)cc2)nc1` (stereo not drawn), the outcome was inactive.
Turning to `CC(S)C(=O)NCC(=O)O` (stereo not drawn), the outcome was inactive.
Still for that read-out and setting: next, `N=C(N)c1ccc(OCCCCCOc2ccc(C(=N)N)cc2)cc1`: “inactive”; `CC(C)C[C@H](NC(=O)[C@H](Cc1ccccc1)NC(=O)c1cnccn1)B(O)O`: “inactive”; `O=C(O)c1ccc(-n2nc(-c3ccccc3O)nc2-c2ccccc2O)cc1`: “inactive”.
Take `COc1ccc(C(CN(C)C)C2(O)CCCCC2)cc1` (stereo not drawn): the result was inactive.
Same read-out and setting: next, `Cc1nc(-c2ccc(OCC(C)C)c(C#N)c2)sc1C(=O)O`: “inactive”; `C[C@H]1c2cccc(O)c2C(O)=C2C(=O)[C@]3(O)C(O)=C(C(N)=O)C(=O)[C@@H](N(C)C)[C@@H]3[C@@H](O)[C@@H]21`: “inactive”.
In the case of `C[C@]12C/C(=C/O)C(=O)C[C@@H]1CC[C@@H]1[C@@H]2CC[C@@]2(C)[C@H]1CC[C@]2(C)O`, the result was inactive.
On to `CN(C)[C@@H]1C(=O)C(C(N)=O)=C(O)[C@@]2(O)C(=O)C3=C(O)c4c(O)cccc4[C@@](C)(O)[C@H]3C[C@@H]12`, for which the outcome was inactive.
On to `CN(Cc1cnc2nc(N)nc(N)c2n1)c1ccc(C(=O)N[C@@H](CCC(=O)O)C(=O)O)cc1`, for which the result was inactive.
`CC(=O)Oc1cc2c(s1)CCN(C(C(=O)C1CC1)c1ccccc1F)C2` (stereo not drawn): the result was inactive.
As for `CC[C@@]1(O)C(=O)OCc2c1cc1n(c2=O)Cc2cc3c(CN(C)C)c(O)ccc3nc2-1`, the concentration at half-maximal activity (AC50) was 5.62 µM (active).
Turning to `CCOC(=O)Nc1ccc2c(c1)N(C(=O)CCN1CCOCC1)c1ccccc1S2`, the outcome was inactive.
Consider `CC(=O)Nc1nnc(S(N)(=O)=O)s1`, for which the result was inactive.
`CC(=O)O[C@@]12CO[C@@H]1C[C@H](O)[C@@]1(C)C(=O)[C@H](O)C3=C(C)[C@@H](OC(=O)[C@H](O)[C@@H](NC(=O)OC(C)(C)C)c4ccccc4)C[C@@](O)([C@@H](OC(=O)c4ccccc4)[C@H]21)C3(C)C`: the result was inactive.
As for `CC#C[C@]1(O)CC[C@H]2[C@@H]3CCC4=CC(=O)CCC4=C3[C@@H](c3ccc(N(C)C)cc3)C[C@@]21C`, the outcome was inactive.
As for `COC(=O)CCc1ccc(OCC(O)CNC(C)C)cc1` (stereo not drawn), the outcome was inactive.
Same read-out and setting: for `CN(C)[C@@H]1C(=O)C(C(N)=O)=C(O)[C@@]2(O)C(=O)C3=C(O)c4c(O)ccc(Cl)c4[C@@H](O)[C@H]3C[C@@H]12` the value was “inactive”; for `CN1C(=O)CC(C)(c2ccccc2)C1=O` (stereo not drawn), “inactive”.
For `CO[C@H]1C=CO[C@@]2(C)Oc3c(C)c(O)c4c(O)c(c(/C=N/N5CCN(C)CC5)c(O)c4c3C2=O)NC(=O)/C(C)=C\C=C[C@H](C)[C@H](O)[C@@H](C)[C@@H](O)[C@@H](C)[C@H](OC(C)=O)[C@@H]1C`, the result was inactive.
In the case of `Cc1cc2c(s1)Nc1ccccc1N=C2N1CCN(C)CC1`, the result was inactive.
Consider `CC(C)(C)NC(=O)[C@H]1CC[C@H]2[C@@H]3CC[C@H]4NC(=O)C=C[C@]4(C)[C@H]3CC[C@]12C`, for which the outcome was inactive.
For `CCc1c2c(nc3ccc(OC(=O)N4CCC(N5CCCCC5)CC4)cc13)-c1cc3c(c(=O)n1C2)COC(=O)[C@]3(O)CC`, the result was inactive.
Consider `CC(C)c1nc(CN(C)C(=O)N[C@H](C(=O)N[C@@H](Cc2ccccc2)C[C@H](O)[C@H](Cc2ccccc2)NC(=O)OCc2cncs2)C(C)C)cs1`, for which the outcome was inactive.
Regarding `NC[C@H](O)c1ccc(O)c(O)c1`, the result was inactive.
